Calls of active or inactive are those of the source.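 How the source made its calls: active means inhibition of the USP46/UAF1 deubiquitinase of at least 60% at 114 µM in the gel test; inconclusive means inhibition from 30% up to under 60%; inactive means inhibition below 30%.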
Target: Ubiquitin carboxyl-terminal hydrolase 46 (Homo sapiens) + WD repeat-containing protein 48 (Homo sapiens) (UniProt P62068+Q8TAF3)
Experiment: Inhibitors of USP1/UAF1: SAR in USP46/UAF1 diubiquitin SDS-PAGE gel assay
Settings: USP46/UAF1 K63 diubiquitin cleavage; series mostly up to 114 µM; inhibition: at the top concentration
From the text: Deubiquitinating enzymes (DUBs) are a class of enzymes that can cleave isopeptide bond formed between the C-terminal carboxylate of ubiquitin and a lysine side-chain amino group on the target protein. Among them, ubiquitin specific proteases (USPs) constitute the largest DUB family. Human USPs are emerging as promising targets for pharmacological intervention because of their connection to a number of human diseases, including prostate, colon and breast cancer (1, 2), pediatric acute lymphoblastic leukemia (3), and familial cylindromatosis (4). The advantage of inhibiting USPs lies in the potential specificity of therapeutic intervention that can lead to better efficacy and reduce nonspecific side effects. In a collaboration between the University of Delaware and the NIH Chemical Genomics Center, a high-throughput screen assay was developed to screen for USP1/UAF1 inhibitors (5). […]
The inhibition assay contains 100 nM USP46/UAF1, 2 microM K63 linked diubiquitin, and inhibitors at varied concentrations (0.08 microM - 114 microM). […] The intensity of the individual diubiquitin and monoubiquitin band was quantified using Quantity One 4.3.1 (Biorad, Hercules, CA). The percentage of the conversion was determined and used to calculate the reaction rate. […]

Sequence of Ubiquitin carboxyl-terminal hydrolase 46 (Homo sapiens) + WD repeat-containing protein 48 (Homo sapiens) (P62068 whole entry, looked up): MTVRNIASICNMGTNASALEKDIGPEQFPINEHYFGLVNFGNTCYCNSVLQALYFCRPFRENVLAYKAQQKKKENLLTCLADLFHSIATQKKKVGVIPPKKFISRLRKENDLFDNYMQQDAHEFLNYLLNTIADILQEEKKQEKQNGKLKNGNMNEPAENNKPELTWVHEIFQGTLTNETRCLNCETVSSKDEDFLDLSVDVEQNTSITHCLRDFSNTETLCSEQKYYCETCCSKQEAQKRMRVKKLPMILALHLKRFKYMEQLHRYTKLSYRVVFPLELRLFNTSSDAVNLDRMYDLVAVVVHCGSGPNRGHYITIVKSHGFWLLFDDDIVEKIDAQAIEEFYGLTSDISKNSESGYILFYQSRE
Sequence of Ubiquitin carboxyl-terminal hydrolase 46 (Homo sapiens) + WD repeat-containing protein 48 (Homo sapiens) (Q8TAF3 whole entry, looked up): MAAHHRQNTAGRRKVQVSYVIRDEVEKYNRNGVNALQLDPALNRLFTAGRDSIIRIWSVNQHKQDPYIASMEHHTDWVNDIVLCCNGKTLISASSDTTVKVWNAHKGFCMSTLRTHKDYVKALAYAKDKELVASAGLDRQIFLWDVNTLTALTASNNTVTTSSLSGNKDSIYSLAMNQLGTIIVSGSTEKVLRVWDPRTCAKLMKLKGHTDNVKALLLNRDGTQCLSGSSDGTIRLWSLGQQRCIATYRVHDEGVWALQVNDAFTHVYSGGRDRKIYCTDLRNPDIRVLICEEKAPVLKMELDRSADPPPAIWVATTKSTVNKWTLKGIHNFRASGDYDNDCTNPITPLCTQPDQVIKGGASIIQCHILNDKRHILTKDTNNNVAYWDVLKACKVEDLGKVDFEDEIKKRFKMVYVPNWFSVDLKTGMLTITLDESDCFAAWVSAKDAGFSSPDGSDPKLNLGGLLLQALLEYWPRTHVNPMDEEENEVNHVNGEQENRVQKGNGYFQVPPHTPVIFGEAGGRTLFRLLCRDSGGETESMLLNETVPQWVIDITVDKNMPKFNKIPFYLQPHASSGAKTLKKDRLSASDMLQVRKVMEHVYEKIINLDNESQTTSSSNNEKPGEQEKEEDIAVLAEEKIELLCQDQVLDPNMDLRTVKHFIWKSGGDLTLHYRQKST

Row | Compound | inhibition
1 | Cc1cnc(-c2ccccc2C(C)C)nc1NCc1ccc(-n2ccnn2)cc1 | 9% (inactive)
